Targets with a hit are over-represented here; the source holds about 7,900 in all. About 0.6% of all pairs of compound and target were hits.

UniProt Q8N108, sequence (Q8N108 whole entry, looked up): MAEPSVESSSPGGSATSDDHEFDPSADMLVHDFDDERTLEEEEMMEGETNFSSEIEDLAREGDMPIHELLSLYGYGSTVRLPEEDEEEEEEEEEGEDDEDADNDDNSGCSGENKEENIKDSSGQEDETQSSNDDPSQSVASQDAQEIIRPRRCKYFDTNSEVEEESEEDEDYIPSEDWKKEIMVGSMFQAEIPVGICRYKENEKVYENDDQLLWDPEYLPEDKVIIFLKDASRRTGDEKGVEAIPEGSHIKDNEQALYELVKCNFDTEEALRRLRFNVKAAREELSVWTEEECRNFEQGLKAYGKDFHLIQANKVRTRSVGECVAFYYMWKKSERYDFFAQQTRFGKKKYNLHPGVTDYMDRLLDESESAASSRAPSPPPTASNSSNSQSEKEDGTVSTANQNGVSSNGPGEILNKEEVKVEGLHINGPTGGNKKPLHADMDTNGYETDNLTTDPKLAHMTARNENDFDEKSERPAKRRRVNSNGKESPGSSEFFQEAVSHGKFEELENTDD
UniProt Q7LBC6, sequence (Q7LBC6 whole entry, looked up): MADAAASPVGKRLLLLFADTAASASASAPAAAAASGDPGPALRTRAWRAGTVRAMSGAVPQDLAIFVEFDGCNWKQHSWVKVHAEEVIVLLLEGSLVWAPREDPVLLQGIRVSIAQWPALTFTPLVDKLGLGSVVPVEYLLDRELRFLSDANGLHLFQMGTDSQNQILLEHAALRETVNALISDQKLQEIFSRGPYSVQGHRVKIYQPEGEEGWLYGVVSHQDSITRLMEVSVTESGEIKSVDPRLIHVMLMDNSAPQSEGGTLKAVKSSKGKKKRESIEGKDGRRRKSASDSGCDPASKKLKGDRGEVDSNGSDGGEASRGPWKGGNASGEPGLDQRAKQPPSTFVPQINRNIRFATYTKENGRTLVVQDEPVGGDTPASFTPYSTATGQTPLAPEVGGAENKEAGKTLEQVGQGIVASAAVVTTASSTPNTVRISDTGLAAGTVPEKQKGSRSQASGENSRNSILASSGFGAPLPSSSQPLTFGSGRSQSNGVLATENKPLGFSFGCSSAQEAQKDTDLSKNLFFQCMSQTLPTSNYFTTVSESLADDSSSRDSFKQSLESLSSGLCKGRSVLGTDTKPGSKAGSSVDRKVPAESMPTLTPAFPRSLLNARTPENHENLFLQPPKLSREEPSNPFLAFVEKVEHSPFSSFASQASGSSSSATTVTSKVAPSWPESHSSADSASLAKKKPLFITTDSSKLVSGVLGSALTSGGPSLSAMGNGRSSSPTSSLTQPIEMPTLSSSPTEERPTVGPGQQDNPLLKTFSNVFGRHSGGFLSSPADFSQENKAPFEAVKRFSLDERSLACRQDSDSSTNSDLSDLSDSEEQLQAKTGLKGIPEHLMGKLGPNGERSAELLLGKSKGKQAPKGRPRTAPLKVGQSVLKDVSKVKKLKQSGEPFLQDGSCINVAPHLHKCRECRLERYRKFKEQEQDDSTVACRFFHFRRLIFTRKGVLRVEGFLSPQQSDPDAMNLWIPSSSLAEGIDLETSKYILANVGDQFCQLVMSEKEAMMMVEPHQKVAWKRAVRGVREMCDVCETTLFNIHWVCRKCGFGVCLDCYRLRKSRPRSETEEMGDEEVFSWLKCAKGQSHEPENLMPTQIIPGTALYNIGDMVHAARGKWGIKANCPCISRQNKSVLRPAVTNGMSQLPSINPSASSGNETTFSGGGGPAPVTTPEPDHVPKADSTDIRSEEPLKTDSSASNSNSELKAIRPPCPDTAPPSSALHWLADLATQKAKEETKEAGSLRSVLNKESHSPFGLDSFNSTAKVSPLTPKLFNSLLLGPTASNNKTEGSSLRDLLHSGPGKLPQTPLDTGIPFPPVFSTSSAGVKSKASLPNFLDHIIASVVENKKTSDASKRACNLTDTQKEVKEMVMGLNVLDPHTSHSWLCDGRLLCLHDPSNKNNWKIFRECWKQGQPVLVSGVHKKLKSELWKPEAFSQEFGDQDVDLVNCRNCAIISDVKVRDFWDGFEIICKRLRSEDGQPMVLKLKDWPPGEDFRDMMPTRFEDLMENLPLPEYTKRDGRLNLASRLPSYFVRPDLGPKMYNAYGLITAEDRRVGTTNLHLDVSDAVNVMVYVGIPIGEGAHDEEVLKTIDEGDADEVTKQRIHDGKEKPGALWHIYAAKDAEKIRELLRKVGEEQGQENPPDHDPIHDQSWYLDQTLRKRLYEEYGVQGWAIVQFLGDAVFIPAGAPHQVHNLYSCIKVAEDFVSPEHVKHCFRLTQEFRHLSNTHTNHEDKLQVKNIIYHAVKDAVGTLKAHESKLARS
UniProt Q8TBB5, sequence (Q8TBB5 whole entry, looked up): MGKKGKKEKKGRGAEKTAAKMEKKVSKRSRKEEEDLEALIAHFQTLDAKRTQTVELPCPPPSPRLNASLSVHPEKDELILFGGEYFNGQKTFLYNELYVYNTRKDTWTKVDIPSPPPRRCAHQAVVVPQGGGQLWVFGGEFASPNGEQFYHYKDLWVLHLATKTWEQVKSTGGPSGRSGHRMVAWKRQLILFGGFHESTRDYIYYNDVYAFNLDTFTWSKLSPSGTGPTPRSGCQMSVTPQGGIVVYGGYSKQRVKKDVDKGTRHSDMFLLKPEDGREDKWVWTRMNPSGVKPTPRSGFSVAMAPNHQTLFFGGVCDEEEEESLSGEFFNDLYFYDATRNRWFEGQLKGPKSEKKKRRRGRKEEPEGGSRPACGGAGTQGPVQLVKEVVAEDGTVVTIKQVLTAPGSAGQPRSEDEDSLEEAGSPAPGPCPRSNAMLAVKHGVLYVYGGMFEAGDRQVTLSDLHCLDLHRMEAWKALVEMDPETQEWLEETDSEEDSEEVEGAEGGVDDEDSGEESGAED
UniProt O43766, sequence (O43766 whole entry, looked up): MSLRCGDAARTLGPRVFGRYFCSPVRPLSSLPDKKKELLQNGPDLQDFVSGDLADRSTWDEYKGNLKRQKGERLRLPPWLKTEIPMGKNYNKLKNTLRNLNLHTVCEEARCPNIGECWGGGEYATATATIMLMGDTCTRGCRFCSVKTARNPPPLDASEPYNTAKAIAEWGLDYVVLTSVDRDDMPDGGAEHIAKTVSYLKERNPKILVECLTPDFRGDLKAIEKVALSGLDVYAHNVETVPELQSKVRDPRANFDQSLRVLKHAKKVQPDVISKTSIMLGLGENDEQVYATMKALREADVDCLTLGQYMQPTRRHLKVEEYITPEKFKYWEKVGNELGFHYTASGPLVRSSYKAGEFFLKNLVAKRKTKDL
UniProt Q13422, sequence (Q13422 whole entry, looked up): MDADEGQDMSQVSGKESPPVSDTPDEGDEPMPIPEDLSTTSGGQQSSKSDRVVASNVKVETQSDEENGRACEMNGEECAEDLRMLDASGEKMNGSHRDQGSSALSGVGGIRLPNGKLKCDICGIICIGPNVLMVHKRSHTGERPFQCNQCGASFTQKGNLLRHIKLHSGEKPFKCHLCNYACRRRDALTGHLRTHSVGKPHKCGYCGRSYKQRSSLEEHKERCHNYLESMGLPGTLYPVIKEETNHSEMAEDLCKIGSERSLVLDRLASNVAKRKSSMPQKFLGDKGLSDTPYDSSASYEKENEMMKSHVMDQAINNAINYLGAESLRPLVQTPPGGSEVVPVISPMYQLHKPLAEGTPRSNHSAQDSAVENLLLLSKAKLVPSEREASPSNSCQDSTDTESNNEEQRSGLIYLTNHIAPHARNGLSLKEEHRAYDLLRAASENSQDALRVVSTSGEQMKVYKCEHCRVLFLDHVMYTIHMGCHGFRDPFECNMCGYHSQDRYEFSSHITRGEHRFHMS
UniProt Q9Y2E5, sequence (Q9Y2E5 whole entry, looked up): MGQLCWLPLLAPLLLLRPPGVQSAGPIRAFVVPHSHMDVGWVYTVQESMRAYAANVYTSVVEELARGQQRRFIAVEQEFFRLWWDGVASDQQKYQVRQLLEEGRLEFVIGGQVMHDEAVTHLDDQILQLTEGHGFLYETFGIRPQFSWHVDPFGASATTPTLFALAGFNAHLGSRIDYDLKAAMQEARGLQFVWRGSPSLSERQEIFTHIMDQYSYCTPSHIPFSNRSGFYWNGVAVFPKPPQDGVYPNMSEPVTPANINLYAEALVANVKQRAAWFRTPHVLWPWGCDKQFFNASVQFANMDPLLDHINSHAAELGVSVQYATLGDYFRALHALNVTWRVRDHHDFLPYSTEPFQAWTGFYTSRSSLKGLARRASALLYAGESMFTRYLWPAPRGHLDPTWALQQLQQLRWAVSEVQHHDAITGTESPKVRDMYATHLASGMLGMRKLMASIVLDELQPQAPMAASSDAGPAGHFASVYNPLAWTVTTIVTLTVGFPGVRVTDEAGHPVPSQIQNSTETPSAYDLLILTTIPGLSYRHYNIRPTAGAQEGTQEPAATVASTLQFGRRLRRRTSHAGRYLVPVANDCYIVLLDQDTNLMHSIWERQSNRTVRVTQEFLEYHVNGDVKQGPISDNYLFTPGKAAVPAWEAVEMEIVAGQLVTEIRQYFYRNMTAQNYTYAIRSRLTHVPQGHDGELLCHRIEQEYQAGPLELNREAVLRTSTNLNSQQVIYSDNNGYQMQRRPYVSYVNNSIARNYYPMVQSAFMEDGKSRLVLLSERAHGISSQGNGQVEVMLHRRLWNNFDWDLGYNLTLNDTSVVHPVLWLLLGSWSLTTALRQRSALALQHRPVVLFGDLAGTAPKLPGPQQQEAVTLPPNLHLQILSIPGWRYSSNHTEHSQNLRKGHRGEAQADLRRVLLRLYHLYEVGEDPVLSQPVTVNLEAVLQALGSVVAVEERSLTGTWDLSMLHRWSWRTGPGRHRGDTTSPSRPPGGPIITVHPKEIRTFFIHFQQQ
UniProt P01116, sequence (P01116 whole entry, looked up): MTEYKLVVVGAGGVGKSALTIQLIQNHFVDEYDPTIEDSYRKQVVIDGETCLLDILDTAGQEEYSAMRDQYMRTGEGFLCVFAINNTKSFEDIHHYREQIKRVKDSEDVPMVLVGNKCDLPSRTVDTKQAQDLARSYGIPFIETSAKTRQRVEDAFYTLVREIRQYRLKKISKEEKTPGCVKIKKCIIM
UniProt Q8WV07, sequence (Q8WV07 whole entry, looked up): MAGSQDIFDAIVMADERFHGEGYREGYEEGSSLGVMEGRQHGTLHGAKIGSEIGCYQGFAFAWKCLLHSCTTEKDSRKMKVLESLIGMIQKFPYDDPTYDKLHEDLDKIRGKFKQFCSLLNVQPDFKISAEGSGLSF

Compound in one test: C1=CC=C(C=C1)C2=NC(=C(N2)C3=CC=NC=C3)C4=CC(=C(C=C4)Cl)O
Briefly: log2 fold change, soluble protein after heating vs DMSO (PISA); higher = thermal stabilisation; K562 cells, 10 uM, 30 min; active = over 0.2 and 3.5 SD of the protein, either way, in both replicates (recomputed). The essentials:
(§1)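 For each measurement, 10 μM compound was applied for 30 min to K562 cells at 2×10^6 cells/mL. Aliquots were heated for 3 min across 48°C-58°C, pooled, and extracted in PBS with 0.5% NP-40 at 4°C; the supernatant after 21,000xg for 90 min was soluble protein. This was quantified by TMTpro 16plex LC-MS/MS with channel sums equalised, and thermal stability was reported relative to control samples from duplicates, on a log2 fold-change scale.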
As to KPNA6 (UniProt O60684), the log2 fold change is 0.015 (inactive).
Same read-out and setting: with KDM3B (UniProt Q7LBC6) the figure was 0.029 (inactive).
Same read-out and setting: with LMBRD2 (UniProt Q68DH5) the figure was 0.016 (inactive); with ME2 (UniProt P23368), 0.055 (inactive).
Same read-out and setting: with ILKAP (UniProt Q9H0C8) the figure was 0.022 (inactive); with MFN2 (UniProt O95140), 0.041 (inactive).
As for INPP5B (UniProt P32019), the log2 fold change is 0.026 (inactive).
On to LARP1 (UniProt Q6PKG0), for which the log2 fold change was -0.081 (inactive).
In the case of MIER1 isoform 12 (UniProt Q8N108), the log2 fold change is 0.001 (inactive).
Turning to L2HGDH (UniProt Q9H9P8), the log2 fold change was 0.05 (inactive).
Same read-out and setting: with KRAS isoform 2 (UniProt P01116) the figure was 0.002 (inactive); with LTO1 (UniProt Q8WV07), -0.035 (inactive); with MFN1 (UniProt Q8IWA4), -0.016 (inactive).
Still for that read-out and setting: with IKZF1 (UniProt Q13422) the figure was -0.069 (inactive).
Still for that read-out and setting: with MAP3K7 (UniProt O43318) the figure was -0.016 (inactive); with KIF3A (UniProt Q9Y496), -0.062 (inactive).
For the target IMMT isoform 4 (UniProt Q16891), the log2 fold change is 0.012 (inactive).
With LDLR (UniProt P01130), the log2 fold change is 0.011 (inactive).
For LMNA (UniProt P02545), the log2 fold change is -0.049 (inactive).
Same read-out and setting: with MAGI1 (UniProt Q96QZ7) the figure was -0.015 (inactive).
Regarding MAP3K4 isoform 2 (UniProt Q9Y6R4), the log2 fold change is -0.023 (inactive).
Same read-out and setting: with IWS1 (UniProt Q96ST2) the figure was -0.013 (inactive); with INTS5 (UniProt Q6P9B9), -0.138 (inactive); with KLHDC4 (UniProt Q8TBB5), -0.081 (inactive).
Same read-out and setting: with LSS (UniProt P48449) the figure was -0.005 (inactive); with MAN2B2 (UniProt Q9Y2E5), -0.07 (inactive).
Consider KHDC4 (UniProt Q7Z7F0), for which the log2 fold change is 0.074 (inactive).
As for MCCC2 (UniProt Q9HCC0), the log2 fold change is 0.047 (inactive).
The same measure, in the same setting: with MAPKAPK5 (UniProt Q8IW41) the figure was 0.043 (inactive); with JMJD6 isoform 3 (UniProt Q6NYC1), 0.107 (inactive).
As for LARP4B (UniProt Q92615), the log2 fold change was 0.063 (inactive).
Still for that read-out and setting: with LEO1 (UniProt Q8WVC0) the figure was -0.035 (inactive); with KDM1A isoform 2 (UniProt O60341), 0.059 (inactive).
Take MFSD5 isoform 2 (UniProt Q6N075): the log2 fold change is -0.144 (inactive).
Same read-out and setting: with ITIH4 (UniProt Q14624) the figure was 0.061 (inactive).
On the same count and under the same terms, with LARP4 isoform 4 (UniProt Q71RC2) the figure was -0.028 (inactive); with LTV1 (UniProt Q96GA3), -0.055 (inactive).
Same read-out and setting: with LIAS (UniProt O43766) the figure was -0.273 (inactive).

Compound in a further test: C1=CC=C2C(=C1)C3=NNC4=CC=CC(=C43)C2=O
The test is described as above. The essentials: as §1
Take KPNA6 (UniProt O60684): the log2 fold change was -0.119 (inactive).
Still for that read-out and setting: with KDM3B (UniProt Q7LBC6) the figure was -0.015 (inactive); with LMBRD2 (UniProt Q68DH5), -0.118 (inactive); with ME2 (UniProt P23368), -0.061 (inactive).
Still for that read-out and setting: with ILKAP (UniProt Q9H0C8) the figure was 0.088 (inactive); with MFN2 (UniProt O95140), -0.003 (inactive).
Same read-out and setting: with INPP5B (UniProt P32019) the figure was -0.04 (inactive); with LARP1 (UniProt Q6PKG0), -0.067 (inactive).
Consider MIER1 isoform 12 (UniProt Q8N108), for which the log2 fold change is 0.02 (inactive).
The same measure, in the same setting: with L2HGDH (UniProt Q9H9P8) the figure was 0.093 (inactive).
On the same count and under the same terms, with KRAS isoform 2 (UniProt P01116) the figure was -0.03 (inactive); with LTO1 (UniProt Q8WV07), -0.052 (inactive).
Same read-out and setting: with MFN1 (UniProt Q8IWA4) the figure was -0.015 (inactive); with IKZF1 (UniProt Q13422), 0.144 (inactive); with MAP3K7 (UniProt O43318), 0.113 (inactive).
On to KIF3A (UniProt Q9Y496), for which the log2 fold change was -0.025 (inactive).
On the same count and under the same terms, with IMMT isoform 4 (UniProt Q16891) the figure was 0.001 (inactive).
In the case of LDLR (UniProt P01130), the log2 fold change was -0.113 (inactive).
Same read-out and setting: with LMNA (UniProt P02545) the figure was -0.171 (inactive); with MAGI1 (UniProt Q96QZ7), -0.016 (inactive); with MAP3K4 isoform 2 (UniProt Q9Y6R4), -0.031 (inactive).
Same read-out and setting: with IWS1 (UniProt Q96ST2) the figure was -0.077 (inactive).
Regarding INTS5 (UniProt Q6P9B9), the log2 fold change was -0.18 (inactive).
On the same count and under the same terms, with KLHDC4 (UniProt Q8TBB5) the figure was 0.07 (inactive); with LSS (UniProt P48449), 0.081 (inactive); with MAN2B2 (UniProt Q9Y2E5), 0.063 (inactive).
The same measure, in the same setting: with KHDC4 (UniProt Q7Z7F0) the figure was -0.041 (inactive).
Take MCCC2 (UniProt Q9HCC0): the log2 fold change was 0.004 (inactive).
Still for that read-out and setting: with MAPKAPK5 (UniProt Q8IW41) the figure was 0.025 (inactive).
Same read-out and setting: with JMJD6 isoform 3 (UniProt Q6NYC1) the figure was -0.037 (inactive).
The same measure, in the same setting: with LARP4B (UniProt Q92615) the figure was -0.06 (inactive).
Turning to LEO1 (UniProt Q8WVC0), the log2 fold change was -0.039 (inactive).
On the same count and under the same terms, with KDM1A isoform 2 (UniProt O60341) the figure was -0.026 (inactive); with MFSD5 isoform 2 (UniProt Q6N075), 0.109 (inactive).
As to ITIH4 (UniProt Q14624), the log2 fold change is -0.06 (inactive).
Consider LARP4 isoform 4 (UniProt Q71RC2), for which the log2 fold change is -0.044 (inactive).
Still for that read-out and setting: with LTV1 (UniProt Q96GA3) the figure was 0.046 (inactive).
The same measure, in the same setting: with LIAS (UniProt O43766) the figure was 0.009 (inactive).

(Values after the supplement of paper PMC10849652.)
